Shown are actives, neighbours in structure and some others; about 12% of the full set was active somewhere.
RORg inh – qHTS for inhibitors of ROR gamma transcriptional activity | Drosophila S2 Gal4-RORgamma UAS-luciferase reporter, 20 h | Potency, µM (highest dose often 53.6 µM), without a hit: at the highest dose activity change, negative = inhibition, hits mostly inhibitors | 5.4% of 310,000 active; note: nearly all actives have a fitted effect of over 60% in size
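Schneider cells (Drosophila), stable Gal4 DBD–ROR gamma + UAS-luc; 1 hr cmpd preincubation; Cu2+ induction 700 uM final; 20 hr ambient; luminescence.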
PLK1 PBD block – qHTS for Inhibitors of PLK1-PDB (polo-like kinase 1 - polo-box domain): Primary Screen. 2.8% of 360,000 active. Serine/threonine-protein kinase PLK1 (Homo sapiens), P53350. AID 720504, 2013. Potency, µM, for the others: max response, negative = inhibition, actives largely listed as inhibitors. Plk1 PBD binding of FITC phosphopeptide, fluorescence polarization; note: series mostly up to about 57 µM; nearly all actives have a fitted effect of over 65% in size
ALDH1A1 block – qHTS Assay for Inhibitors of Aldehyde Dehydrogenase 1 (ALDH1A1). Aldehyde dehydrogenase 1A1 (Homo sapiens), P00352. Purified ALDH1A1, NADH fluorescence, propionaldehyde substrate. Potency, µM (highest dose often 75.3 µM), for inactives: at the highest dose activity, negative = inhibition, usual class: inhibitors. 7.3% of 220,000 active. AID 1030, 2008; active = well fitted inhibition curve with a large enough effect, not every such curve was filed as active; inconclusive = small, poorly fitted or top-dose-only effect, or another doubt; inactive = no such curve, though single readings can be large or run the other way;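 note: plate controls were no enzyme wells and a reference inhibitor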
Target sequence (P00352 whole entry, looked up): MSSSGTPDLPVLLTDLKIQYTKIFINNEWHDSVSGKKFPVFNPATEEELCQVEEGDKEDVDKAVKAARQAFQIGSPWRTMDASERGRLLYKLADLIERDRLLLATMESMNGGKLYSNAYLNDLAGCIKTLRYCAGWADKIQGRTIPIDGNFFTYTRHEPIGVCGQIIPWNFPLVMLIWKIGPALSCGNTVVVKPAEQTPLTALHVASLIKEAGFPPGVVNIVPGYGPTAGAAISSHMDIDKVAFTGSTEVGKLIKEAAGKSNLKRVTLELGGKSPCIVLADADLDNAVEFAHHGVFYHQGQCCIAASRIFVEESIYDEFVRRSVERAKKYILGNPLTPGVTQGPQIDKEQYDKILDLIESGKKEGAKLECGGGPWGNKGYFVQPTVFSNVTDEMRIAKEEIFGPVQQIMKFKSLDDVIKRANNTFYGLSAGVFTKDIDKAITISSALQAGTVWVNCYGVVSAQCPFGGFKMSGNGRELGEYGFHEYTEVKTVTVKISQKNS
Sfp PPTase inh – qHTS Assay for Inhibitors of Bacillus subtilis Sfp phosphopantetheinyl transferase (PPTase); 4'-phosphopantetheinyl transferase ffp (Bacillus subtilis), Q9F4F7; Biochemical Sfp PPTase activity, qHTS; Potency, µM, inactives show largest response in the series, negative = inhibition, usual class: inhibitors; 3.5% of 310,000 active; AID 1490, 2009;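 note: the enzyme is Sfp with the accession as filed and its product quenches rhodamine fluorescence; 0% = enzyme reaction without inhibitor and -100% = no enzyme wells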
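Fluorescence-quenching assay: 15 nM Sfp-PPTase preincubated 15 min at room temperature with compound, then 5 uM rhodamine-CoA and 12.5 uM BHQ-2-labelled YbbR peptide added. Fluorescence (ex 525/em 598 nm) read at start and after 30 min; difference gives rate.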
VP16 counter – VP16 counterscreen qHTS for inhibitors of ROR gamma transcriptional activity | Drosophila S2 Gal4-VP16 UAS-luciferase, luminescence, 20 h | Potency, µM (top dose mostly 53.6 µM), without a hit: at the highest dose activity, negative = inhibition, most hits filed as inhibitors | 3.5% of 310,000 active;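 note: Gal4-VP16 expression switched on by copper sulfate through the metallothionein promoter; nearly all actives have a fitted effect of over 50% in size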
An asterisk follows results filed as active; ? = inconclusive; nt = not tested or not shown; ! = a repeat was not active; [ ] = another dose, or the depositor's remark. Unless noted, calls come from the whole dose curve; as a rule, active = well fitted curve in the direction sought with a large enough effect; inconclusive = small, poorly fitted or top-dose-only effect, or another doubt; inactive = no such curve, though single readings can be large; an effect the other way counts as inactive or inconclusive. Unless noted, % is set by controls: 0 for no effect and ±100 for the full control effect; potency is the fitted concentration of half-maximal effect.

SMILES	RORg inh	PLK1 PBD block	ALDH1A1 block	Sfp PPTase inh	VP16 counter
COc1cc(OC)c(NC(=O)c2ccc3c(SCC(=O)O)c4c(nc3c2)CCCC4)cc1Cl	13%	-5%	-17%	-25%	-1%
CC(CNC(=O)c1cc(COc2ccc3ncccc3c2)on1)c1ccccc1 (stereo unspecified)	?	-2%	nt	-7%	10µM*
C=C1CCC2C(C)(CO)C(O)CCC2(C)C1C/C=C1\C(=O)OCC1O (stereo unspecified)	13µM*	nt	8%	-2%	-22%
CC(C)(C)n1nnnc1C(c1cccc(C#N)c1)N1CCCCCC1 (stereo unspecified)	-2%	-8%	?	1%	-13%
COC(=O)[C@@]12C[C@@H](CC(=O)NCC3CCCCC3)C(=O)N(Cc3cccc4ccccc34)C1=CCC(C)(C)C2	nt	1%	nt	nt	nt
CS(=O)(=O)N1CCN(c2ccccc2NC(=S)NC(=O)c2ccccc2[N+](=O)[O-])CC1	-42%	-8%	0.71µM*	18%	?
COc1ccc(C(=O)c2cc(C(C)=O)c(Nc3ccccc3)s2)cc1	?	?	?	50µM*	0%
COc1ccc(C2c3sc(=O)[nH]c3SC3C(=O)N(c4ccccc4)C(=O)C32)cc1 (stereo unspecified)	-35%	?	22µM*	-10%	21%
Cc1ccc(C)c(C(=O)CSc2n[nH]c(C)n2)c1	-17%	?	?	79µM*	-6%
COc1ccc(N2CCN(C(=O)CSc3ccccc3N)CC2)cc1	?	24µM*	25µM*	-24%	12%
CCOC(=O)c1sc(NC(=O)C2=COCCO2)c(C#N)c1C	nt	27µM*	nt	nt	nt
CC1=CN2C(=N)/C(=C/c3ccc(Sc4ccc(Cl)cc4)o3)C(=O)N=C2S1	?	-16%	?	19%	4.5µM*
O=C(Nc1nnc(SCc2ccc(F)cc2)s1)c1ccc2ncsc2c1	-38%	-8%	?	1%	-5%
COC(=O)NC1CCC(NC(=O)OC)CC1 (stereo unspecified)	-1%	27µM*	8%	4%	-5%
CCCC(C)NC(=O)COC(=O)c1cccc(NS(C)(=O)=O)c1 (stereo unspecified)	0%	30µM*	7%	7%	3%
CN(C)c1ccc(C(=O)NNC(=O)c2ccc(Cl)cc2)cc1	-2%	-12%	?	-6%	-11%
CN1/C(=C\C(=O)C(F)F)C(C)(C)c2ccccc21	22%	-9%	?	7%	0%
O=C(CSc1ccccc1)Nc1ccc(S(=O)(=O)NCC2CCCO2)cc1 (stereo unspecified)	7%	24µM*	22µM*	-3%	3%
COc1ccc(N2CCN(C(=S)Nc3ccc(OC)cc3OC)CC2)cc1	-11%[1.91 µM]	-4%	nt	3%	2%
O=C(NCc1cccnc1)C1CC(c2ccccc2Cl)=NO1 (stereo unspecified)	?	27µM*	nt	11%	-4%
Cc1oc(=O)c(NC(=O)c2cccc(Cl)c2)cc1C(=O)c1ccccc1	4.5µM*	-16%	8.9µM*	8.9µM*	5µM*
Cc1cc(C(=O)N/N=C/c2cccc([N+](=O)[O-])c2O)n[nH]1	13µM*	-8%	-8%	12%	?
O=[N+]([O-])c1ccc(C[n+]2cccc3ccccc32)cc1	-6%	5%	-4%	-3%	0%
O=C(Oc1ccc(Cl)c2cccnc12)N1CCCCC1	11%	-6%	?	9%	7%
Cc1cccc(NC(=S)NCCc2ccccc2)n1	0.56µM*	34µM*	?	56µM*	3.2µM*
SMILES	RORg inh	PLK1 PBD block	ALDH1A1 block	Sfp PPTase inh	VP16 counter
COc1cccc(CNC(=O)CCC2CCCN(C(=O)Cc3ccccc3F)C2)c1 (stereo unspecified)	-3%	6%	11µM*	9%	-6%
Cc1cc(C)n(-c2ccc(C(=O)Nc3ccc(C)c(S(=O)(=O)N(C)C)c3)cc2)n1	-34%	-2%	?	-12%	18µM*
CCN1CCN(CC(O)COCC2COc3ccccc3O2)CC1 (stereo unspecified)	-38%	-2%	28µM*	14%	8%
CC(=O)Nc1ccc(-c2csc(NC(C)c3ccccc3)n2)cc1 (stereo unspecified)	34%	-8%	18µM*	50µM*	2%
CCOc1cc(/C=C2\N=C(SCC)SC2=O)cc([N+](=O)[O-])c1OC(C)=O	10%	27µM*	32µM*	?	-17%
CC(=O)NC1[C@H](O)C[C@@](O)(C(=O)O)O[C@H]1[C@H](O)[C@H](O)CO (stereo partly specified)	9%	nt	nt	23%	-1%
CC(C)(C)Cc1nc2ccccc2n1CCc1ccccc1	7.9µM*	0%	3%	2%	16µM*
Cc1cn(C2CCCO2)c(=O)nc1N (stereo unspecified)	nt	-3%	nt	nt	nt
CC(C)OC(=O)CSc1nc2ccccc2s1	3%	?	11µM*	3%	7%
COCc1cn(CC[C@@H]2CC[C@@H](NC(=O)Nc3ccc4c(c3)OCO4)[C@@H](CO)O2)nn1	nt	0%	nt	nt	nt
COc1ccc(NC(=O)c2cnn(-c3ccccc3)c2C)cc1	?	-4%	nt	12%	-25%
Cc1cc(C)c2cc(C#N)c(NCCNC(=O)c3ccccn3)nc2c1	nt	-5%	nt	nt	nt
O=C(Oc1cc(-c2ccccc2)no1)c1ccc(Cl)cc1	-2%	24µM*	11%	-5%	1%
O=C(Oc1ccccc1)N1CCC2(CC1)CCN(c1ccccn1)CC2	27%	nt	?	0%	-14%
CN1CCN(C(=O)OC2CC3CC2[C@H]2CCCCN2C3=O)CC1 (stereo partly specified)	nt	3%	nt	nt	nt
CCCc1[nH]n(-c2ccc([N+](=O)[O-])cc2)c(=O)c1C=NCCc1ccc(OC)c(OC)c1	-2%	4%	1.8µM*	?	3%
O=C(N/N=C/c1ccc(OCC(=O)N2CCCCC2)cc1)c1ccccc1	29%	-6%	18µM*	21%	3%
COCCCN(C(=O)CSCC(=O)Nc1ccc(C)cc1)c1c(N)n(Cc2ccccc2)c(=O)[nH]c1=O	nt	-19%	nt	nt	nt
CCOC(=O)C1(C)CCCN(C(=O)c2cc(F)ccc2C)C1 (stereo unspecified)	nt	6%	nt	nt	nt
CCCc1nn(C)c2c1C(c1cccnc1)C(C#N)=C(N)O2 (stereo unspecified)	1%	?	11%	12%	0%
CN(C)S(=O)(=O)Oc1cccc(C(=O)Nc2ccc(Cl)cc2)c1	?	2%	16µM*	21%	-26%
CC(c1ccccc1)C1C(C#N)=C(N)OC2=C1C(=O)CC(C)(C)C2 (stereo unspecified)	?	-5%	?	12%	4%
COc1cccc([C@@H]2Oc3ccc(OC)cc3C(=O)[C@H]2O)c1	13µM*!	-7%	0%	-10%	?
CC(C)(C)OC(=O)[C@H](Cc1ccccc1)NC(=O)c1nc[nH]c1C(=O)N[C@@H](Cc1ccccc1)C(=O)OC(C)(C)C	7.9µM*	0%	nt	19%	?
C=CC1=C[C@@H](O)C2OC2C12OCCCO2 (stereo partly specified)	10%[10 µM]	nt	1%[13.5 µM]	1%	-6%[10 µM]

Screening results deposited in PubChem by National Center for Advancing Translational Sciences (NCATS).
